Assay outcomes deposited in PubChem by National Center for Advancing Translational Sciences (NCATS).
PTHR1 ag: activates the human parathyroid hormone receptor PTHR1; Q03431; HEK293 GP2 PTHR1 cells, GloSensor cAMP luminescence, 1 h; Potency, µM (highest dose often 115 µM), usual class: activators; hit rate 0.075% among 410,000; AID 743266; note: nearly all actives have a fitted effect of over 55% in size
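HEK-293-derived GP2 cells expressing PTHR1 and a GloSensor cAMP reporter, 3,000/well, plated overnight, given luciferin plus IBMX (each 0.5 mM as added) for 1 h at 37 °C, then compound for 1 h at 37 °C. Luminescence was read after 15 min at room temperature.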
GLP1R cytotox: cytotoxicity in counter-screen for GLP-1R inverse agonists; HEK293 cAMP-luciferase reporter cells, luminescence, 24 h; Potency, µM (doses to about 38.3 µM), hits mostly inhibitors; hit rate 0.13% among 410,000;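 note: loss of luciferase light is scored as toxicity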
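To flag toxic compounds, the library was rerun on cells for 24 hr at 37 deg C and 5% CO2. Viability-linked luminescence was captured 12 min after adding luciferase detection reagent.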
TRPML1 ag: activates the human TRPML1 channel. TRPML1-expressing cells, Ca2+ dye fluorescence, FDSS. activation, % (concentration not given with the values). hit rate 0.12% among 410,000. AID 624414; in the data active = activation above about 50%; inconclusive = mostly about 30% to 49%
Target sequence (Q9GZU1 whole entry, looked up): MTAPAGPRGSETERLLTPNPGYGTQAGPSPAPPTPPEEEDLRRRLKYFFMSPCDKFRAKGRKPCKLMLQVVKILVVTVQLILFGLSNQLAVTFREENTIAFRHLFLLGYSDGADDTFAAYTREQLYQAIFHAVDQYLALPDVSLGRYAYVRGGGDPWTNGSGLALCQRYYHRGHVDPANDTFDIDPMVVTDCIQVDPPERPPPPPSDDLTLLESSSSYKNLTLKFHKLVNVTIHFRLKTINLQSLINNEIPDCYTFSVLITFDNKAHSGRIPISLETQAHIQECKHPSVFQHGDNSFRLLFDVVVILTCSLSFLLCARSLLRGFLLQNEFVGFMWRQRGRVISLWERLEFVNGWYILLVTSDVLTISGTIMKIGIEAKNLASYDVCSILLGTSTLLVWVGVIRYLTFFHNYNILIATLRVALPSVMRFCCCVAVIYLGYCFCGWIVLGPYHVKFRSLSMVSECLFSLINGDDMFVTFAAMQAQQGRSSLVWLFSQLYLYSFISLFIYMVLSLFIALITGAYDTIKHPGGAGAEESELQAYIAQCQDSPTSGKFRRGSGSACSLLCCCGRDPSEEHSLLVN
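In this qHTS format, compounds were pin-transferred onto Ca8-dye-loaded TRPML1-DL cells induced with Tet overnight, and intracellular Ca2+ fluorescence was recorded kinetically for 110 s after a 10 s baseline. A subsequent 4uM final 54-4 (EC80) addition followed by a second 110 s read served as the antagonist phase.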
TRHR agonist: agonists of human TRH receptor. TRHR cells, calcium flux fluo-8, FDSS agonist mode. activation, % at 2 µM. hit rate 0.18% among 360,000. P34981; in the data active = activation above about 30%
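Read-out: compound-evoked intracellular calcium rise in TRHR cells, fluo-8 dye, kinetic FDSS fluorescence at 1 s/cycle following a 10-cycle baseline. Cells cultured overnight before dye loading (30 min–1.5 h, RT).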
TRPML1 blocker: blocks the human TRPML1 channel. Q9GZU1. TRPML1-inducible cells, Ca2+ dye fluorescence, FDSS; stronger effect = lower value; inhibition of EC80 agonist-evoked calcium signal. activity change, negative = inhibition, % (concentration not given with the values). hit rate 0.02% among 390,000. AID 624415; in the data active = activity change below about -50%; inconclusive = between about -30% and that limit;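 note: stimulus is agonist 54-4 at its EC80 concentration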
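TRPML1-DL cells, Tet-induced overnight (~16 h, 37 °C) at 1,500 cells/well, were loaded with Ca8 no-wash dye plus quencher for 45-90 min at room temperature. Compounds were pinned during FDSS kinetic reading; agonist 54-4 at EC80 (4 uM final) then added.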
TRHR PAM: TRH receptor (human) allosteric enhancement | P34981 | TRHR cells, fluo-8 calcium fluorescence, EC20 TRH enhancement | enhancement, % at 2 µM | hit rate 0.66% among 360,000 | AID 493056; in the data active = enhancement above about 30%
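TRHR-expressing cells loaded with fluo-8 calcium dye were read kinetically (ex 480/em 530) during compound addition, then stimulated with an EC20 of TRH (10 nM final). Enhancement of the Gq-mediated intracellular calcium response was scored.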
A number is an active result; i = inactive; ? = inconclusive; nt = no result given; ! = not confirmed by another sample; [ ] = dose if it differs, or a comment. Hits are enriched below; roughly 0.93% of the tested compounds scored in any of these assays. Unless noted, calls come from the whole dose curve; as a rule, active = well fitted curve in the direction sought with a large enough effect; inconclusive = small, poorly fitted or top-dose-only effect, or another doubt; inactive = no such curve, though single readings can be large; an effect the other way counts as inactive or inconclusive.

SMILES	PTHR1 ag	GLP1R cytotox	TRPML1 ag	TRHR agonist	TRPML1 blocker	TRHR PAM
O=C(Nc1cc2c3c(c1)CC(=O)N3CCC2)c1ccc(Br)cc1	i	i	i	i	i	i
CCOC(=O)C1CCN(C(=O)Cn2cc(C(=O)C3CC3)c3ccccc32)CC1	i	i	i	i	i	i
CC(=O)NCCCc1ccc(C(=O)COC(=O)CNC(=O)c2ccc3ccccc3c2)cc1	nt	nt	i	nt	nt	nt
C/C(=N\NC(=O)CCCNc1ccccc1)c1ccncc1	i	i	i	i	i	i
CN(C(=O)COc1cc(C(F)(F)F)nn1C)c1ccccc1	i	i	i	i	i	35.3
CN(C)Cc1c(C(=O)N/N=C/C=C/c2ccccc2)nnn1-c1nonc1N	i	i	i	i	i	i
COc1ccccc1N1CCN(C(=O)c2cnn(-c3cccc(Cl)c3)c2C2CCN(C(=O)OC(C)(C)C)CC2)CC1	i	i	67	i	i	i
Cc1c(C=O)ccc(N(C)C)c1C	nt	nt	i	nt	nt	nt
Oc1c(C=C2N=c3ccccc3=N2)sc(=S)n1-c1ccccc1	i	i	i	i	i	i
N#C/C(=N\O)c1nc2ccccc2s1	i	i	i	i	i	32
O=S(=O)(c1cccc(F)c1)N1CCN(S(=O)(=O)c2ccc3c(c2)OCCO3)CC1	nt	nt	nt	i	nt	i
Cc1cc(N(C)C)c(C)cc1/C=C/c1ccnc2ccccc12	nt	nt	i	nt	nt	nt
COc1ccc(CN2CCN(CCCc3ccccc3)CC2)c(OC)c1	nt	nt	nt	i	nt	55
COc1ccc(NC(=O)Nc2cn(CC(C)C)c(=O)c3ccccc23)c(OC)c1	i	i	i	i	i	i
Clc1nc(NCc2cccs2)c2[nH]cnc2n1	nt	nt	i	nt	nt	nt
COc1cc2nc(N3CCCCC3)nc(NC3CCN(Cc4ccccc4)CC3)c2cc1OC	nt	nt	i	nt	nt	nt
Cc1ccccc1NC(=O)CSc1n[nH]c(-c2ccccn2)n1	i	i	i	i	i	35
N#C/C(=C\c1ccc(/C=C(/C#N)c2nn(CCO)c(N)c2C#N)cc1)c1nn(CCO)c(N)c1C#N	i	i	i	i	i	i
CC(=O)Nc1cccc(C(=O)/C=C/c2ccc(N(C)C)cc2)c1	i	i	72	153	?	i
C=C1C=C(C)n2ncc(C(=O)Nc3cccc4cnccc34)c2N1	nt	nt	i	nt	nt	nt
COc1cc(/C=C2\C=Cc3ccccc32)cc(OC)c1OC	nt	nt	i	nt	nt	nt
COc1ccc(C(=O)Nc2nnc(CC(=O)N/N=C/c3ccc(O)cc3O)s2)cc1	nt	nt	nt	51.6	nt	i
COc1cc(C(=O)NC2CCCCCCC2)cc(OC)c1OC	i	i	i	nt	i	nt
CCn1cc(C(=O)OCC(=O)N(C)C2CCS(=O)(=O)C2)c(=O)c2ccc(C)nc21 (centres undefined)	i	i	i	i	i	31.1
CC(C)CNC(=O)COC(=O)c1cc(S(=O)(=O)N2CCCCC2)ccc1N1CCOCC1	i	i	i	i	i	32
SMILES	PTHR1 ag	GLP1R cytotox	TRPML1 ag	TRHR agonist	TRPML1 blocker	TRHR PAM
O=C(CSc1nnc(Cc2ccccc2)n1-c1ccccc1)NNC(=O)Cc1ccccc1	i	i	i	i	i	31
Cc1ccc(OCCCN2CCOCC2)c([N+](=O)[O-])c1	i	i	i	i	i	30.7
CCn1cc(Cl)c(C(=O)Nc2ccc3c(c2)OCCO3)n1	i	i[7.66 µM]	i	i	i	37.5
COc1ccc(N2CCN(C3CCCCC3NS(=O)(=O)c3ccc(Cl)cc3)CC2)cc1 (centres undefined)	i	i	62.7	i	i	i
COc1ccccc1Cn1c(=O)c2ccccc2n2c(SCC(=O)N3CCCCC3)nnc12	i	i	i	i	-61	i
Cn1c(=S)c2[nH]c(SCCN)nc2n(C)c1=O	i	3.16µM	i	nt	i	nt
Cc1nn(-c2ccc(N3CCOCC3)nn2)c(C)c1CCC(=O)NCc1ccc(F)cc1	i	i	i	i	i	33.9!
CC(=O)c1ccc(Nc2nc(N3CCOCC3)nc(N3CCOCC3)n2)cc1	i	i	i	i	i	39.6
Nc1c(Cl)cc(/C=C2\C=Cc3ccccc32)cc1Cl	nt	nt	i	nt	nt	nt
O=C(c1ccc(S(=O)(=O)Nc2cccc(C(F)(F)F)c2)cc1)N1CCOCC1	i	i	i	i	i	i
CC(C)(C)OC(=O)NCc1nnc(-c2cc3ccccc3[nH]2)o1	nt	nt	nt	i	nt	i
O=Cc1c[nH]c2ccccc12	nt	nt	i	i	i	i
Cc1cc(C)c(C)c(S(=O)(=O)N2CCN(S(=O)(=O)c3ccc4c(c3)OCCO4)CC2)c1C	nt	nt	nt	i	nt	i
Cc1ccccc1N(C(=O)c1snc(C(N)=O)c1N)C(C(=O)NCC1CCCO1)c1ccc(F)cc1 (centres undefined)	i	i	i	i	i	40
CN1CCC(N(C)S(=O)(=O)c2ccc(Cl)cc2)CC1	i	i	i	i	i	34.5
COc1cc2c(NC3CCN(C(C)C)CC3)nc(N3CCCN(C)CC3)nc2cc1OCCCN1CCCC1	nt	nt	i	nt	nt	nt
COCCNC(=S)N/N=C(\C)c1ccc(OC)cc1	i	?	i	i	i	i
FC(F)(F)C(F)(F)C(F)(F)c1nc2ccccc2[nH]1	nt	nt	i	nt	nt	nt
O=S(=O)(Cc1ccccc1)N1CCN(c2nc(-c3cccs3)nc3ccccc23)CC1	nt	nt	i	nt	nt	nt
CCc1cc(/C(Cc2cscn2)=N\O)c(O)cc1O	i	i	i	i	i	30
CCCCOc1ccc(C(=O)NC(=S)Nc2ccc(CN3CCOCC3)cc2)cc1	i	i	i	i	i	32
O=C(C1=NN(c2ccccc2)C2C(=O)N(c3ccc(Cl)cc3)C(=O)C12)c1ccccc1 (centres undefined)	i	i	i	i	i	i
S=C(NCCCc1cnc[nH]1)NCCCN(Cc1ccc(Cl)cc1)c1ccc(-c2ccccc2)cn1	nt	nt	i	nt	nt	nt
